Bioassay records from PubChem.
Only some compounds are listed: those with a hit (about 12% of all), similar ones and a draw of the others.
Shiga inhibitor = blocks Shiga toxin action in Vero cells | Vero cells, Shiga toxin protein synthesis inhibition reporter | inhibition, % at 38.7 µM | actives 9.2% (n = 290,000); in the data active = inhibition mostly above about 28%, no sharp cut-off; inactive = mostly below about 43%; note: 0% is about no effect
FMDV inh = foot and mouth disease virus antiviral activity; FMDV antiviral cell-based qHTS; actives 1.2% (n = 410,000); Potency, µM (doses to about 57.9 µM), for the others: at the highest dose activity change, negative = inhibition, actives largely listed as inhibitors; calls by dose curve; tested in HEK293T cells; note: read-out not given here; potency is the fitted concentration of half-maximal effect; % is set by controls: 0 for no effect and ±100 for the full control effect; nearly all actives have a fitted effect of over 45% in size
Sm TGR block = S. mansoni TGR enzyme inhibition | Q962Y6 | purified TGR, DTNB reduction, TNB absorbance 405 nm | Potency, µM (series often up to 114 µM), without a hit: at the highest dose activity change, negative = inhibition, most hits filed as inhibitors | actives 3% (n = 360,000) | AID 485364; active = well fitted inhibition curve with a large enough effect; inconclusive = small, poorly fitted or top-dose-only effect; inactive = no such curve, though single readings can be large or run the other way; note: potency is the fitted concentration of half-maximal effect; % is set by controls: 0 for no effect and ±100 for the full control effect; nearly all actives have a fitted effect of over 60% in size
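First, TGR (20 nM dispensed) and NADPH were mixed with compound. Second, a 15 min room-temperature incubation followed. Third, further NADPH and then DTNB were added to start the reaction. Finally, TNB absorbance was monitored kinetically.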
Cycloheximide cs = counter-screen hit for Shiga toxin inhibitors, cycloheximide; cell reporter, cycloheximide protein synthesis inhibition counterscreen; max response, %; actives 12% (n = 300,000); AID 2314; in the data active = max response mostly above about 13%, no sharp cut-off; inactive = mostly below about 14%; note: read at 38.3 µM for the half of the compounds with a filed dose; 0% is about no effect
Numbers without * were called inactive; ? = inconclusive; nt = no result shown; + = active, no number; [ ] = dose if it differs, or a comment.

SMILES | Shiga inhibitor | FMDV inh | Sm TGR block | Cycloheximide cs
Fc1cccc(NC(=S)Nc2cccnc2)c1 | -3.5 | 30.9% | 17.8µM* | 6.2
COC(=O)c1cc(C#N)c(N(C)Cc2ccccc2)nc1C | 36.9 | 30.4% | 7.0% | 30.2*
CCc1ccc(/C=N/NC(=O)c2c[nH]c3ccccc23)s1 | 90.8* | 40.2% | -0.3% | 49.1*
CCOc1ccc(CNc2ccc(CNc3ncn[nH]3)cc2)cc1 | -2.1 | -25.4% | nt | 6.4
CC(=O)c1ccc(NC(=O)c2ccc([N+](=O)[O-])o2)cc1 | 97.9* | 44.9% | 28.2µM* | 33.7*
c1ccc2c(CNc3ccc(CNc4ncn[nH]4)cc3)cccc2c1 | + | ? | -8.2% | 23.4*
N#Cc1nc(-c2ccc(OCc3ccccc3)cc2)oc1NCc1ccco1 | 3.9 | -3.5% | -17.1% | -4.7
O=c1c2oc3ccccc3c2n(Cc2ccc(Cl)cc2)c(=O)n1Cc1ccccc1 | nt | -25.0% | 21.0% | nt
C=CCNC(=O)COc1ccccc1C#N | 37.0 | 32.6% | 3.7% | 9.2
CC(=O)N1CCCc2ccc(NC(=O)c3ccc(C(F)(F)F)cc3)cc21 | nt | ? | -8.3% | nt
CCOc1ccc(NC(=O)c2cccnc2Cl)c([N+](=O)[O-])c1 | -4.7 | 4.5% | -5.0% | 26.3
CCCS(=O)(=O)Nc1cccc(-c2cn3ccc(C)cc3n2)c1 | nt | 35.8% | 0.5% | nt
COc1cccc(NC(=O)COC(=O)c2ccccc2SCC(=O)N2CCCC2)c1 | nt | -23.1% | 1.1% | nt
CC(=O)c1ccc(NC(=O)c2ncn(-c3ccccc3)n2)cc1 | nt | 54.9% | -7.4% | nt
CCOC(=O)c1ccccc1NC(=O)CSc1ncc(CO)n1Cc1ccc(C)cc1 | nt | -21.2% | -8.4% | nt
CCOC(=O)c1ccc(N=NN(C)C)cc1 | 90.8* | 55.7% | 1.5% | 30.5*
Cc1noc(C)c1-c1ccc2ncnc(NC3CCCc4ccccc43)c2c1 (stereo not given) | -2.3 | nt | nt | -4.3
O=C(O)c1ccc2c(c1)C(=O)N([C@H](Cc1ccc(O)c(O)c1)C(=O)O)C2=O | -4.4 | nt | 12.6µM* | -5.6
CCCCCSc1nc2sc3c(c2c(=O)n1-c1ccccc1)CCN(C(C)=O)C3 | nt | -23.0% | -2.2% | nt
Nc1nncn1C(=O)c1cccs1 | 5.4 | 29.0% | -0.5% | -3.1
Cc1cccc(C(=O)OCC(=O)NC(=O)c2ccccc2)c1O | nt | -9.9% | 50.1µM* | nt
CCc1ccccc1NC(=O)CSc1nnc(COc2ccccc2Cl)o1 | nt | -11.0% | -0.8% | nt
Cc1ccc(C)c(Cn2c(=O)n(Cc3ccccc3)c(=O)c3c(C)c(C)sc32)c1 | nt | -24.1% | 0.7% | nt
COc1ccc2ccc3c(c2c1)N=CC1(O3)N(C)c2ccccc2C1(C)C (stereo not given) | 34.3* | nt | 22.4µM* | 10.1
C=C(C)COc1ccc2c(CC)cc(=O)oc2c1 | 49.3 | 12.4% | nt | 21.8*
SMILES | Shiga inhibitor | FMDV inh | Sm TGR block | Cycloheximide cs
O=C(O)c1ccc(CNCc2ccccc2Cl)s1 | nt | 23.6% | -16.3% | nt
CCOC(=O)c1ccc(-n2c(CN3CCC(O)CC3)nc3ccc([N+](=O)[O-])cc3c2=O)cc1 | 4.3 | 1.7% | 12.6µM* | 15.4
C=C(C)Cn1c(=O)c2c(nc3n2CCN3c2ccc(F)cc2)n(C)c1=O | nt | 1.5% | -11.2% | nt
Cc1cc(C)n2cc(CSc3nnc(SCc4cn5c(C)cc(C)nc5n4)s3)nc2n1 | 16.3 | nt | -7.5% | -1.1
Cc1ccccc1-c1oc(C)c(C)[n+]1[O-] | -16.6 | 1.1% | 25.1µM* | -4.1
COc1ccc(NS(=O)(=O)c2ccc3oc(Nc4ccc5c(c4)OCCO5)nc3c2)cc1 | + | 7.6% | -3.2% | 30.1*
O=C(Cn1cccc1C(=O)c1ccccc1)NCc1ccccn1 | -18.1 | -3.4% | -3.1% | -2.6
CCCCCn1c(=O)[nH]c2cc(C(=O)N3CCN(c4cccc(C)c4)C(C)C3)ccc2c1=O (stereo not given) | nt | 15.8µM* | 0.3% | nt
O=C(/C=C/C=C/c1ccccc1)c1ccco1 | 102.8* | 39.6% | 10µM* | 51.3*
Cc1ccc(CC(=O)N2CCOCC2)cc1 | 34.4 | 20.7% | -0.8% | 10.3
Cc1cc(C)cc(NC(=O)C(=O)NCC2CCCO2)c1 (stereo not given) | 32.5 | 54.2% | nt | 24.8*
CCCc1cc(C(=O)NC2CCCC2)no1 | 86.0* | 52.7% | 0.9% | 40.6*
Cc1ccc(Cc2nc3ccccc3nc2SCC(=O)Nc2ccc3c(c2)OCO3)cc1 | nt | 6.1% | 4.0% | nt
O=C(Nc1ccc2nc(-c3ccccc3)[nH]c2c1)c1ccco1 | 46.8* | 19.4% | 28.2µM* | 36.4*
Cc1nn2cc(-c3ccccc3)nc2[nH]c1=O | 20.9 | 0.0% | 8.2% | 12.1
Cc1cccc(-n2nc(C)c(C(=O)Nc3cc(C)ccc3C)c2-n2cccc2)c1 | nt | ? | 9.6% | nt
CCOC(=O)C1CCN(C(=O)C2COc3ccccc3C2)CC1 (stereo not given) | nt | -3.7% | -5.5% | nt
CC1CCC/C(=N\NC(=O)c2ccncc2)C1 (stereo not given) | 28.3 | -13.8% | 8.4% | -1.0
O=C(COc1ccccc1)Nc1nc2c(s1)CCCC2 | 83.3* | 44.5% | 3.1% | 38.7*
CC(=O)Nc1ccc(N2C(=O)CC(Sc3nc(C)cc(C)n3)C2=O)cc1 (stereo not given) | 3.1 | 1.9% | 50.1µM* | 1.2
CCn1c(C)csc1=NC(=O)c1ccccc1O | 107.4* | nt | -2.3% | 55.9*
O=C(NCCc1ccccc1)N1c2ccccc2Sc2ccccc21 | 15.5 | 28.2µM* | -28.1% | 9.8
CC1(C)Cc2c(sc(NC(=O)c3ccco3)c2C#N)CO1 | 22.0 | 25.2% | -0.8% | 28.3*
COc1ccc(C(=O)n2c(N)nc3ccccc32)cc1OC | nt | 44.0% | -1.0% | 24.8*
COc1ccc(C2=Nn3c(nnc3-c3cc(OC)cc(OC)c3)SC2)cc1 | 7.1 | nt | nt | 9.4
SMILES | Shiga inhibitor | FMDV inh | Sm TGR block | Cycloheximide cs
Cc1cc2ccccn2c1C(=O)Nc1cccc(Cl)c1 | 74.9* | 41.3% | 0.5% | 53.4*
Fc1ccc(-c2cc(-c3cccs3)cc(-c3ccccc3)n2)cc1 | 23.7 | 4.1% | 14.1% | -2.2
Nc1cc(N)cc(-c2nc3ccccc3o2)c1 | nt | 4.7% | nt | nt
CCOc1ccc(-n2c(=O)c3c(C)c(C)sc3n(CC(=O)c3ccccc3)c2=O)cc1 | nt | -23.1% | 0.4% | nt
CSc1nsc(SCC(=O)Nc2nc3ccc(C)cc3s2)n1 | 34.0 | 34.5% | 0.0% | 20.0*
CCc1ccc(NCc2cc3cc4c(cc3n(CC(=O)Nc3ccccc3OC)c2=O)OCCO4)cc1 | nt | 12.9% | -30.5% | nt
COc1ccc(C(=O)COC(=O)CCN2C(=O)C3C4C=CC(C5CC45)C3C2=O)cc1 (stereo not given) | -30.8 | -7.4% | 25.1µM* | 0.8
CCCCCOc1ccc(/C=C/C(=O)Nc2sc(C(C)=O)c(C)c2C(=O)OCC)cc1OC | nt | ? | 10.6% | nt
Cn1cccc1C(=O)OCc1csc(-c2ccccc2)n1 | 77.1* | -5.5% | -1.9% | 22.3*
CSc1ccc(-c2sc(Nc3cccc4ccccc34)n[n+]2-c2ccccc2)cc1 | 17.0* | 10.4% | -1.7% | 21.6*
O=S(=O)(c1ccc(F)c(F)c1)N1CCCc2ccccc21 | 63.6* | 4.5% | -8.7% | 37.3*
COc1ccc(CCNC2CC(=O)N(N(C)C)C2=O)cc1OC (stereo not given) | -11.6 | -12.4% | -5.2%[57.1 µM] | 7.7
